# Tcruzi prolif: blocks T. cruzi growth in NIH3T3 culture; T. cruzi beta-gal in NIH3T3, GalScreen luminescence, 90 h; inhibition, % at 8.34 µM; 77,000 compounds, 5.9% hits; AID 624255;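 active = mean inhibition above about 93%, with at least 55% of replicates each passing it, limit read from the data, passing the limit was not always enough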
# Pf Dd2 growth: inhibitors of Plasmodium falciparum Dd2 growth; 94,000 compounds, 2.3% hits; AID 1159554; activity change, % at 10 µM; P. falciparum Dd2 growth, SYBR Green, 72 h; stronger effect = lower value; in the data active = activity change below about -80%
# C diff HTS: blocks growth of Clostridium difficile | AID 1259249 | growth activity, negative = inhibition, % at 16 µg/mL (by protocol) | 86,000 compounds, 0.25% hits | Clostridium difficile clinical isolate growth, OD600, 24 h; stronger effect = lower value;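 active = mean growth activity at or below -80% and every replicate also at or below -80%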
# Hits are given with their value; - = inactive; . = no result shown; ! = a repeat was not active. The list is not random: actives were taken first. Their share in the collection is about 6.7%.
SMILES,Tcruzi prolif,Pf Dd2 growth,C diff HTS
COc1ccc2c3c([nH]c2c1)[C@@H](CO)N(C(=O)C1CCCCC1)CC31CCN(Cc2nccs2)CC1,.,-87,-
Cc1cccc(-c2ccc([C@H]3[C@H](CO)N4CCCCN(C(=O)c5ccncc5)C[C@@H]34)cc2)c1,-,-,-
CNC(=O)C[C@H]1CC[C@H]2[C@@H](COc3ccc(NC(=O)Nc4cccc(C)c4)cc3C(=O)N2C)O1,-,-,-
C[C@H]1CN([C@@H](C)CO)C(=O)c2cc(NC(=O)Nc3ccc(C(F)(F)F)cc3)ccc2O[C@@H]1CN(C)C(=O)Nc1cccc2ccccc12,-,-95,-
C[C@H](CO)N1C[C@H](C)[C@@H](CN(C)C(=O)Nc2ccc(C(F)(F)F)cc2)Oc2c(NC(=O)CCCCCC(=O)Nc3ccccc3N)cccc2C1=O,.,-84,-
CO[C@@H]1CN(C)C(=O)c2cc(NC(=O)Nc3ccc(C(F)(F)F)cc3)ccc2OC[C@@H](C)NC[C@@H]1C,-,-81,.
Cc1ccc(S(=O)(=O)Nc2ccc3c(c2)C(=O)N([C@H](C)CO)C[C@@H](C)[C@H](CN(C)C(=O)c2ccccc2)OCCCC[C@@H](C)O3)cc1,-,-,-
Cc1ccc(S(=O)(=O)Nc2ccc3c(c2)C(=O)N([C@@H](C)CO)C[C@H](C)[C@@H](CN(C)C(=O)Nc2ccc4c(c2)OCO4)OCCCC[C@@H](C)O3)cc1,.,-85,-
C[C@H]1CN([C@@H](C)CO)C(=O)c2cccc(NC(=O)CCCCCC(=O)Nc3ccccc3N)c2O[C@@H]1CN(C)Cc1ccc(Cl)c(Cl)c1,.,-92,-
O=S(=O)(Cc1ccccc1)N1CCCCN2[C@H](CO)[C@H](c3ccc(-c4cccnc4)cc3)[C@@H]2C1,-,-,-
C[C@@H]1CN([C@H](C)CO)C(=O)c2cc(NC(=O)Nc3cccc4ccccc34)ccc2O[C@@H](C)CCCCO[C@@H]1CN(C)S(=O)(=O)c1cccs1,-,-88,.
COC(=O)C[C@@H]1CC[C@H]2[C@@H](COc3ccc(NC(=O)c4ccc(OC)cc4)cc3C(=O)N2C)O1,-,-,-
CC(C)NC(=O)Nc1cccc2c1O[C@@H](CN(C)Cc1ccncc1)[C@@H](C)CN([C@H](C)CO)C2=O,-,-,-
C[C@@H]1CCCCO[C@@H](CN(C)C)[C@H](C)CN([C@@H](C)CO)C(=O)c2cc(NS(=O)(=O)c3cn(C)cn3)ccc2O1,-,-,-
N#Cc1ccc(-c2ccc([C@@H]3[C@@H](CO)N4CCCCN(S(=O)(=O)c5ccccc5)C[C@H]34)cc2)cc1,-,-,-
C[C@@H]1CN([C@@H](C)CO)C(=O)c2cccc(NC(=O)c3cnccn3)c2O[C@H]1CN(C)S(=O)(=O)c1ccc(F)cc1,-,-,-
COc1ccc(CN(C)C[C@H]2OCCCC[C@@H](C)Oc3ccc(NC(=O)NC4CCCCC4)cc3C(=O)N([C@H](C)CO)C[C@H]2C)cc1,-,-,-
O=C(CC1CC1)Nc1ccc2c(c1)[C@@H]1C[C@H](CC(=O)N3CCOCC3)O[C@@H](CO)[C@@H]1O2,-,-,-
CC(C)NC(=O)N(C)C[C@@H]1Oc2cc(-c3cncnc3)ccc2S(=O)(=O)N([C@@H](C)CO)C[C@@H]1C,-,-,-
C[C@@H]1CN([C@H](C)CO)C(=O)c2cc(NC(=O)Nc3ccc(F)cc3)ccc2O[C@@H](C)CCCCO[C@@H]1CN(C)Cc1ccncc1,-,-,.
C[C@H](CO)N1C[C@H](C)[C@H](CN(C)C(=O)[C@@H](Cc2ccccc2)N(C)C)OCc2ccccc2-c2ccccc2C1=O,-,-,-
C[C@@H](NC(=O)C[C@H]1CC[C@H]2[C@@H](COC[C@H](O)CN2C(=O)Nc2cc(Cl)cc(Cl)c2)O1)c1ccccc1,-,-,.
O=C(Nc1ccccc1)N1CC(=O)N2[C@@H](CO)[C@H](c3ccc(C#Cc4cccnc4)cc3)[C@@H]2C1,.,-,-
O=C(Cc1ccccn1)N1CC(=O)N2[C@H](C1)[C@H](c1ccc(C#CCC3CCCC3)cc1)[C@@H]2CO,.,-,-
CN1c2ccc(C#Cc3cccnc3)cc2[C@@H]2[C@@H](CCN2C(=O)C2CCC2)[C@H]1CO,.,-,-
SMILES,Tcruzi prolif,Pf Dd2 growth,C diff HTS
C[C@H]1CCCCO[C@@H](CN(C)C(=O)NC2CCCCC2)[C@@H](C)CN([C@@H](C)CO)C(=O)c2cc(NC(=O)Nc3ccc(C(F)(F)F)cc3)ccc2O1,-,-,-
CC(C)NC(=O)N(C)C[C@H]1Oc2ncc(C#CC3CCCC3)cc2C(=O)N([C@@H](C)CO)C[C@H]1C,-,-,-
CCCN1[C@@H]2c3ccc(-c4cccnc4)c(=O)n3C[C@@H]2[C@@H](CO)[C@@H]1C(=O)NC1CCCC1,.,-,-
COc1cccc(C#Cc2cnc3c(c2)C(=O)N([C@@H](C)CO)C[C@@H](C)[C@@H](CN(C)C(=O)C2CCCCC2)O3)c1,-,-,-
C[C@@H]1CN([C@@H](C)CO)C(=O)c2cc(N(C)C)ccc2O[C@@H]1CN(C)Cc1ccc(Cl)c(Cl)c1,-,-,-
O=C(C[C@H]1C=C[C@H](NC(=O)C2CC2)[C@@H](CO)O1)NCCCN1CCOCC1,.,-,-
COc1ccc(S(=O)(=O)N2CCC3(CC2)CN(C(=O)CN(C)C)[C@@H](CO)c2c3c3ccc(OC)cc3n2C)cc1,.,-88,-
Cc1ccc(-c2ccc3c(c2)O[C@H](CN(C)C(=O)NC(C)C)[C@@H](C)CN([C@@H](C)CO)S3(=O)=O)cc1,-,-,-
C=CCCN(CC#C[C@H]1Oc2ccccc2S(=O)(=O)N2CCC[C@@H]12)S(=O)(=O)c1ccc(C)cc1,.,.,-
C[C@H]1CCCCO[C@H](CN(C)S(=O)(=O)c2ccc(F)cc2)[C@@H](C)CN([C@@H](C)CO)C(=O)c2cc(NS(=O)(=O)c3cccs3)ccc2O1,-,-,-
C[C@@H]1CN([C@@H](C)CO)C(=O)c2cc(NC(=O)NC3CCCCC3)ccc2O[C@@H](C)CCCCO[C@H]1CN(C)C(=O)Nc1cccc2ccccc12,-,-,-
COc1ccc2c3c([nH]c2c1)[C@@H](CO)N(Cc1cccc(Cl)c1)CC31CCN(C(C)=O)CC1,.,-88,-
O=C(NCCN1CCCCC1)[C@H]1N[C@H]2c3ccc(-c4cccnc4)c(=O)n3C[C@H]2[C@@H]1CO,-,.,.
COc1ccc(S(=O)(=O)N(C)C[C@@H]2OCCCC[C@@H](C)Oc3ccc(NC(=O)Nc4ccc(F)cc4)cc3C(=O)N([C@@H](C)CO)C[C@@H]2C)cc1,-,-81,-
O=S(=O)(Cc1ccccc1)N1CCCCN2[C@@H](CO)[C@@H](c3ccc(-c4cncnc4)cc3)[C@@H]2C1,-,-,-
COc1cccc(S(=O)(=O)N(C)C[C@@H]2Oc3ncc(C#CC(C)C)cc3C(=O)N([C@@H](C)CO)C[C@H]2C)c1,-,-,-
COc1ccccc1S(=O)(=O)N(C)C[C@@H]1Oc2cc(/C=C/c3ccccc3)ccc2S(=O)(=O)N([C@@H](C)CO)C[C@@H]1C,-,-,-
Cn1cnc(CCNC(=O)C[C@H]2CC[C@H]3[C@@H](COC[C@H](O)CN3C(=O)Nc3ccc(Cl)cc3)O2)c1,-,-,.
Cc1ccc(S(=O)(=O)N(C)C[C@@H]2OCCCC[C@@H](C)Oc3ccc(NC(=O)Nc4ccc5c(c4)OCO5)cc3C(=O)N([C@H](C)CO)C[C@@H]2C)cc1,.,-82,.
COc1ccc(S(=O)(=O)N(C)C[C@@H]2OCCCC[C@@H](C)Oc3ccc(NS(=O)(=O)c4cn(C)cn4)cc3C(=O)N([C@H](C)CO)C[C@H]2C)cc1,-,-,.
COc1cccc(C#Cc2ccc3c(c2)O[C@H](CN(C)C)[C@@H](C)CN([C@@H](C)CO)S3(=O)=O)c1,.,-,-
COc1ccc(CN(C)C[C@@H]2OCc3cn(nn3)CCCC(=O)N([C@H](C)CO)C[C@H]2C)cc1,-,-81,-
CCC(=O)N1C[C@@H](O)COC[C@@H]2O[C@H](CC(=O)N3CCCCC3)CC[C@H]21,-,-,-
CCCN(C)C[C@H]1OCCCC[C@@H](C)Oc2ccc(NC(=O)c3ccccc3)cc2C(=O)N([C@@H](C)CO)C[C@H]1C,-,-91,-
COCC(=O)Nc1ccc2c(c1)C(=O)N(C)[C@@H]1CC[C@H](CC(=O)NCc3ccccc3)O[C@@H]1CO2,-,-,-

# Assay outcomes from PubChem.
